A selection: hits, their analogues and other compounds. The true share with any hit is near 7.3%.
KinaseGlo FLuc: blocks Kinase-Glo luciferase, a counter-screen artifact | Kinase-Glo luciferase, ATP luminescence, 8 min | actives 0.28% (n = 200,000) | Potency, µM (top dose mostly 38.3 µM), without a hit: at the highest dose activity change, negative = inhibition, hits mostly inhibitors | Q27757 | AID 1379; also: % is scaled to controls: 0 for no effect and ±100 for the full control effect; nearly all actives have a fitted effect of over 60% in size
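Compounds were added to a substrate mix at pH 7.2 (50 mM imidazole, 10 uM ATP, within the enzyme's linear range), followed by Kinase-Glo detection reagent; luminescence was measured after 8 minutes at ambient temperature.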
Rab9 promoter act: activators of Rab9 promoter; Huh7 Rab9 promoter-luciferase reporter, luminescence, 24 h; actives 2.8% (n = 320,000); AID 485297; Potency, µM (doses to about 9.22 µM), for inactives: top-dose activation, negative = inhibition, most hits filed as activators; also: % of control where 0% means no effect; nearly all actives have a fitted effect of over 60% in size
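Huh7 cells stably carrying Rab9 promoter–luciferase reporter, plated 1500 cells/well, compound added after 2 h and incubated 24 h at 37 °C; luciferase luminescence then read after 10 min with detection reagent.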
SMN2 splice up: increases expression of the SMN2 splice variant; HEK293 SMN2-luciferase splicing reporter, luminescence, 30-36 h; Potency, µM (series often up to 46.1 µM), without a hit: at the highest dose activity change, positive = activation, actives largely listed as activators; actives 2.8% (n = 210,000); AID 1458; also: % of control where 0% means no effect; nearly all actives have a fitted effect of over 55% in size
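HEK293 cells carry an SMN2 […]–luciferase reporter in which exon 7 inclusion puts luciferase in frame. Cells were plated 10-12 h before compound addition, then incubated 30-36 h at 37C. ONE-Glo luminescence was read; sodium butyrate at 4.5 mM final served as control.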
ELG1 genotox: inducers of genotoxicity in HEK293T ELG1-luciferase cells; HEK293T ELG1-luciferase reporter, luminescence, 16 h; AID 504466; actives 1.3% (n = 330,000); Potency, µM (titrated, usually from 46 µM), inactives show at the highest dose activity change, positive = activation, most hits filed as activators; also: % of control where 0% means no effect; nearly all actives have a fitted effect of over 60% in size
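Cells (2,000/well) expressing the ELG1-luciferase fusion are dosed by pin tool and kept 16 hr at 37 °C, 5% CO2. Signal comes from ONE-Glo luciferase reagent after 30 min at room temperature.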
NPC1 promoter act: activators of NPC1 promoter; Huh7 NPC1 promoter luciferase reporter, 24 h; Potency, µM (doses to about 9.22 µM), without a hit: at the top dose activation, usual class: activators; actives 2.4% (n = 320,000); AID 485313; also: % of control where 0% means no effect; nearly all actives have a fitted effect of over 60% in size
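Luminescence read-out of NPC1 promoter-driven luciferase in stably transfected Huh7 cells; compounds delivered in DMSO and left 24 h at 37C, 5% CO2, qHTS titration format.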
FLuc modulator: firefly luciferase modulation, counter-screen for miR-21 project; Potency, µM (highest dose often 57.5 µM), without a hit: top-dose activity change, negative = inhibition, most hits filed as inhibitors; AID 588342; purified FLuc, Km substrates, luminescence inhibition; P08659; actives 6.9% (n = 360,000);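 also: plate controls were vehicle for no effect and reference inhibitor for full effect; nearly all actives have a fitted effect of over 55% in size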
Target sequence (P08659 whole entry, looked up): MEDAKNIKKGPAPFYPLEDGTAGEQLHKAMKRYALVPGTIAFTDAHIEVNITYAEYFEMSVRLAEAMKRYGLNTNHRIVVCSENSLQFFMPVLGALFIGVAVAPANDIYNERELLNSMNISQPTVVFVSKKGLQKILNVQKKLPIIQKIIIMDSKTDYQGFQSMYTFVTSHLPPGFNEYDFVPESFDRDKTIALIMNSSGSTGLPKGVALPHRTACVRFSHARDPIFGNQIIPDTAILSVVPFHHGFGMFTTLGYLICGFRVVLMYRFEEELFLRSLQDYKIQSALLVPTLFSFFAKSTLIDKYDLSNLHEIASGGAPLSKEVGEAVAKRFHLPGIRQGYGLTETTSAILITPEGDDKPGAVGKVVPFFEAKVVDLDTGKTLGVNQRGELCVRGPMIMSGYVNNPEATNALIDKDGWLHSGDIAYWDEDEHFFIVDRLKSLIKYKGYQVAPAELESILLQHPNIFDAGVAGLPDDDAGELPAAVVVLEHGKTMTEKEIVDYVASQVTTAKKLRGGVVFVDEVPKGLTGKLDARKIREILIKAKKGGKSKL
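Biochemical qHTS of compounds, final roughly 60 µM downward over six points, against 10 nM purified firefly luciferase using Km concentrations of substrates (10 uM D-luciferin, 10 uM ATP) in Tris acetate pH 7.5 buffer; luminescence output.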
Active calls of the source: *; u = inconclusive; x = not tested or not shown; [ ] = dose if it differs, or a comment. Calls follow the shape of the dose curve; as a rule, active = well fitted curve in the direction sought with a large enough effect; inconclusive = small, poorly fitted or top-dose-only effect, or another doubt; inactive = no such curve, though single readings can be large; an effect the other way counts as inactive or inconclusive. Potency is read from the fitted curve at half-maximal effect.

SMILES	KinaseGlo FLuc	Rab9 promoter act	SMN2 splice up	ELG1 genotox	NPC1 promoter act	FLuc modulator
CCOc1ccc(N=Nc2c(C)[nH]n(-c3ccccc3)c2=O)cc1	x	4%	x	-5%	17%	u
Cc1ccc(-n2cc(CNCCCn3cccn3)c(-c3cccc(C)c3)n2)cc1	x	-4%	x	1%	-4%	u
COc1ccc(NS(=O)(=O)c2cccc(NC(=O)CNC(C)=O)c2)cc1	x	-5%	x	0%	2%	-1%
O=C(CN1CCCCC1)N/N=C/c1cccc(Cl)c1	x	1%	x	-2%	-1%	2%
O=C(O)c1cccc(NN=C2c3ccccc3-c3ccccc32)c1	3%	2%	0%	15%	1%	27µM*
CCOc1cc(/C=C2\NC(=S)N(c3c(C)n(C)n(-c4ccccc4)c3=O)C2=O)ccc1O	-1%	-5%	3%	2%	-4%	-1%
Cc1ccc(N2C(=O)CC3(CCCC3)CC2=O)cc1	x	12%	x	10%	2%	11µM*
COc1cc(C)ccc1OCc1cc(C(=O)N(Cc2nccn2C)C(C)C)no1	x	2.2µM*	x	u	2.5µM*	11µM*
c1ccc(CSc2ccc(-c3ccccn3)nn2)nc1	-9%	2.5µM*	11µM*	u	2.8µM*	u
CCOC(=O)/C(C#N)=C/c1ccc(-c2ccsc2C(=O)OC)o1	-9%	2.5µM*	6%	16%	u	-18%
Cc1cc(/C=C2/NC(=O)NC2=O)c(C)n1-c1ccccn1	-4%	23%	u	10%	17%	21µM*
O=C(Nc1ccc(Cl)cn1)c1ccc2ccccc2n1	-9%	u	20µM*	u	u	1.5µM*
O=C(O)CCC(=O)N1CCN(c2ccc(C(=O)c3ccc(F)cc3)cc2)CC1	-1%	1%	-14%	-1%	-1%	u
Cc1n[nH]c(=S)n1/N=C/c1ccc(OCc2ccc(Cl)cc2Cl)cc1	1%	10%	u	13%	19%	u
COC(=O)/N=C(/Cc1ccc(OC)cc1)c1ccc(OC)cc1	x	17%	x	8%	18%	0.76µM*
C[C@H]1[C@H](C)OC(=O)C[C@H](O)C[C@H](O)C[C@H](O)CC[C@H](O)[C@H](O)CC(=O)C[C@H](O)[C@H](C(=O)O)[C@H](O)C[C@H](O[C@@H]2O[C@@H](C)[C@H](O)[C@@H](N)[C@@H]2O)C=CC=CC=CC=CCCC=CC=C[C@@](C)(O)[C@H]1O	0%[7.66 µM]	x	-4%[9.22 µM]	x	x	x
CCC(CC)c1nn2c(=O)cc(COc3ccc(NC(=O)c4ccc(Cl)cc4)cc3)nc2s1	x	x	20%	x	x	-1%
Cc1ccccc1N=C1Nc2ccccc2CS1	-11%	0.63µM*	13µM*	u	1.4µM*	4.8µM*
CSCCC(NS(=O)(=O)c1ccc2c(c1)oc(=O)n2C)C(=O)Nc1ccc(Cl)cc1 (stereo not given)	x	x	12%	x	x	0%
COc1ccc(C2(CNC(=O)C(=O)Nc3ccc(C)c(Cl)c3)CCCC2)cc1OC	x	x	5%	x	x	-5%
O=C(CC(c1ccccc1)c1cc(Br)ccc1O)NCC1(c2ccccc2)CCCC1 (stereo not given)	x	x	-82%	x	x	-4%
COc1ccccc1-c1cc(C(=O)Nc2cc(OC)c(OC)c(OC)c2)no1	x	x	-32%	x	x	-19%
Cc1noc(C)c1CSc1nc2ccccc2s1	-1%	1%	-12%	u	-4%	u
Cc1ccc(S(=O)(=O)N2CCOCC2)cc1NC(=O)COC(=O)CNC(=O)c1ccc(Oc2ccccc2)cc1	0%	-4%	-14%	1%	0%	1.9µM*
Cc1cc(C)c(/C=C/c2onc(C)c2S(=O)(=O)N2CCC(C(=O)Nc3ccc(Cl)c(C(F)(F)F)c3)CC2)c(C)c1	x	x	x	x	x	1%
